Among all 5,600 compounds or so, about 4,500 (80%) were called active. So high a share suggests a set chosen from earlier hits. The list is a sample of the results. A number with no mark means an inactive call. Rule as the data show it: active = inhibition above about 10%; inactive = the rest.
assay: GDH-TPI coupling enzyme inhibitors, artefact control for M. tuberculosis FBA inhibitor project, biochemical, fluorescence, high throughput (AID 652141); conditions: GDH-TPI coupled enzyme counterscreen, at 1 µM, hits give high values

Row | Structure (SMILES) | inhibition
1 | C=CCNC(=O)c1ccc2c3n(nc2c1)-c1ccc(C)cc1CO3 | 160% (active)
2 | COc1ccc(CNC(=O)c2c[nH]c3c(OC)cc(OC)cc3c2=O)cc1 | -3.81%
3 | COc1ccc(C2C3=C(CCCC3=O)N(CC(=O)O)C3=C2C(=O)CCC3)cc1 | 107% (active)
4 | CN1C(=O)c2ccc(NC(=O)C3CCCCC3)cc2C1=O | -2.4%
5 | NC(=O)C1CCN(C(=O)COc2ccc3c4c(c(=O)oc3c2)CCC4)CC1 | -5.33%
6 | COc1ccc(NC(=O)CN(C)C(=O)c2cc(-c3ccc(C)o3)nc3ccccc23)cc1 | 61.4% (active)
7 | COC(=O)c1c(C)c(C)nc(N)c1C#N | 49.5% (active)
8 | N#CC1(Nc2ccc3c4c(cccc24)CC3)CCCCC1 | 103% (active)
9 | CCCC1OC23CCCCC2C(C#N)(C#N)C1(C#N)C(=N)O3 (centres undefined) | -5.15%
10 | CCNC(=S)Nc1ccc2c(c1)c(=O)n(C)n2Cc1ccc(Cl)cc1 | -3.99%
11 | CN(CCNC(=O)c1cc2c(-c3ccccc3F)nn(C)c2s1)C1CCCCC1 | 183% (active)
12 | COc1ccc(-c2ccc(C(=O)NC(C)C)c3occc23)c(C)c1 | 86.3% (active)
13 | Cc1coc2c1c(C)cc1oc(=O)c(CC(=O)NCC(=O)N[C@H](C(=O)O)C(C)C)c(C)c12 | 49.8% (active)
14 | CCOC(=O)c1c(-c2ccccc2)oc2ccc(OC(=O)N(C)C)cc12 | 164% (active)
15 | CCOC(=O)N1CCC(NC(=O)c2cnn3ccccc23)CC1 | 33.9% (active)
16 | Cc1cc(=O)oc2c1ccc1ccccc12 | 71.6% (active)
17 | CCCN(C(=O)CSc1nnc(N)s1)c1c(N)n(Cc2ccccc2)c(=O)[nH]c1=O | 48% (active)

Row | Structure (SMILES) | inhibition
18 | CCOc1ccc2nc(NCCNS(=O)(=O)c3ccccc3)c(C#N)cc2c1 | 15.8% (active)
19 | CC1=CC2=NC(=O)CC(C)(C(=O)N(CC(=O)NC(C)(C)C)Cc3ccccc3)N2C=C1 (centres undefined) | 4.57%
20 | COc1cc2nc(N3CCN(C(=O)[C@@H]4CCCO4)CC3)nc(N)c2cc1OC | 81.7% (active)
21 | CN(C(=O)c1ccccn1)c1nnc(-c2ccccn2)s1 | 520% [above what the read-out allows, likely interference] (active)
22 | COCc1cc(=O)oc2cc(NS(=O)(=O)c3ccc(C)cc3)ccc12 | 51.2% (active)
23 | CCOC(=O)c1c(-c2ccccc2)oc2ccc(OCC(=O)NN)cc12 | 74.7% (active)
24 | CC(OC(=O)c1ccccc1NCCO)C(=O)Nc1ccnn1C(C)C (centres undefined) | 83.3% (active)
25 | CC(C)C1Nc2c(C(=O)O)cccc2C(Nc2ccccc2C(=O)O)C1(C)C (centres undefined) | 87.3% (active)
26 | Cc1ccc(-c2nc(C#N)c(NCCCn3ccnc3)o2)cc1 | 34.1% (active)
27 | COc1cc(/C=C/c2ccc(/C=C/c3cc(OC)c(OC)c(OC)c3)cc2)cc(OC)c1OC | 11.4% (active)
28 | O=C(O)c1cccnc1Sc1ncnc2sc3c(c12)CCC3 | 47.7% (active)
29 | CCC1C(=O)c2ccccc2N(C)C1=O (centres undefined) | -6.39%
30 | CN1CCc2c(sc3c2c(NCc2ccco2)nc2nnnn23)C1 | 183% (active)
31 | Cc1cc(C)c2nc3nc(C)cc(C)c3c(N)c2c1 | 22.9% (active)
32 | O=C1C(=O)N(c2ccccc2)C(c2ccccc2)C1c1ccccc1 (centres undefined) | 0.69%
33 | COCCCn1c(CCC(=O)O)ccc1-c1ccc(F)cc1 | 43.6% (active)
34 | COCC(C)OC(=O)c1c(N)n(CCCN2CCOCC2)c2nc3ccccc3nc12 (centres undefined) | -2.55%

— PubChem BioAssay AID652141 (The Scripps Research Institute Molecular Screening Center, 2013)
